Compound activity from PubChem BioAssay.
SW480 rerep: induces DNA re-replication in SW480 colon adenocarcinoma cells | SW480 DNA re-replication, Hoechst DNA content imaging, 48 h | Potency, µM (series often up to 46.1 µM), most hits filed as activators | 340,000 compounds, 1.8% hits; further: nearly all actives have a fitted effect of over 55% in size
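Treated cells incubate 48 hr (37 C, 5% CO2), are stained 40 min with Hoechst, and nuclear fluorescence is enumerated; a rise in nuclei with high DNA signal marks re-replication.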
MCF10A rerep: DNA re-replication induction in MCF 10a cells | AID 624296 | MCF 10A DNA re-replication, Hoechst nuclear intensity, 48 h | 350,000 compounds, 2.9% hits | Potency, µM (doses to about 46.1 µM), most hits filed as activators; further: nearly all actives have a fitted effect of over 50% in size
HT1080 IDH1KD tx: toxicity to HT-1080 IDH1 knockdown cells (counter line). 360,000 compounds, 2% hits. Potency, µM (titrated, usually from 46.1 µM), usual class: cytotoxic. HT-1080 IDH1 knockdown viability, ATP luminescence, 48 h
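CellTiter-Glo luminescence after 48 h compound exposure at 37 degrees C of IDH1-knockdown HT-1080 cells in 5% FBS RPMI. %Activity scaled between DMSO wells and cell-free media wells, with curves fitted and assigned curve classes.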
KB-3-1 tox: kills parental KB-3-1 adenocarcinoma cells; KB-3-1 viability, CellTiter-Glo ATP luminescence, 72 h; Potency, µM (highest dose often 46.1 µM), most hits filed as cytotoxic; 400,000 compounds, 1.4% hits; further: nearly all actives have a fitted effect of over 60% in size
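Parental KB-3-1 adenocarcinoma cells in phenol-red-free DMEM with 10% FBS were pin-treated with compounds at several concentrations, incubated 72 h at 37 °C, and viability read by CellTiter-Glo luminescence; concentration-effect curves were fitted after normalization.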
HT1080NT lethal: kills 2HG-producing HT-1080-NT fibrosarcoma cells | HT-1080-NT fibrosarcoma viability, CellTiter-Glo ATP luminescence, 48 h | Potency, µM (doses to about 46.1 µM), actives largely listed as cytotoxic | 360,000 compounds, 1.6% hits;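 further: NT is the 2HG producing partner of a matched IDH1 knockdown line; nearly all actives have a fitted effect of over 55% in size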
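HT-1080-NT; 750 cells/well; 5% FBS RPMI; 48 h compound, 37 degrees C; CellTiter-Glo luminescence; curve fitting and curve-class assignment.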
KB-V1 MDR tox: KB-V1 MDR subline cytotoxicity; Potency, µM (highest dose often 46.1 µM), usual class: cytotoxic; KB-V1 MDR cells viability, CellTiter-Glo, 72 h; 400,000 compounds, 3.4% hits; AID 1347076; further: nearly all actives have a fitted effect of over 60% in size
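qHTS viability screen in drug-selected KB-V1 MDR cells: 72 h compound treatment at 37 degrees C, ATP luminescence end point.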
A number is an active result; - = inactive; ? = inconclusive; . = no result shown; ! = not active in a repeat; [ ] = another dose, or the depositor's remark. A selection: hits, their analogues and other compounds. The true share with any hit is near 7.9%. The call rests on the fitted dose curve; in most records, active means well fitted curve in the direction sought with a large enough effect; inconclusive means small, poorly fitted or top-dose-only effect, or another doubt; inactive means no such curve, though single readings can be large; an effect the other way counts as inactive or inconclusive.

SMILES	SW480 rerep	MCF10A rerep	HT1080 IDH1KD tx	KB-3-1 tox	HT1080NT lethal	KB-V1 MDR tox
CN1CCN(C(CNC(=O)C(=O)Nc2ccc(F)cc2F)c2ccc3c(c2)OCO3)CC1 (stereo not given)	.	.	.	-	.	-
COc1cccc(CN2CCN(Cc3cc(OC)c(OC)c(OC)c3)CC2)c1OC	-	-	-	-	-	?
CCOC(=O)c1oc2ccc(S(=O)(=O)N3CCOCC3)cc2c1C	-	-	-	-	-	-
O=C(O)CCCC(=O)N1CCN(c2nc(-c3ccccc3Cl)c3cc(Br)ccc3n2)CC1	-	?	?	-	-	-
CN(C)S(=O)(=O)N(CC(=O)NCCSCc1c(F)cccc1Cl)c1ccccc1	.	.	.	-	.	?
CCCOc1ccccc1/C=C1\SC(N2CCCCC2)=NC1=O	-	?	?	7.3µM	?	-
C/C(=N\NC(N)=S)C1=CCC2C3CC[C@H]4CC(O)CC[C@]4(C)C3CC[C@]12C (stereo not given in full)	-	-	-	-	-	-
COc1ccc(OCCN2CCC(C(=O)NC(c3ccc(Cl)cc3)c3cccnc3)CC2)cc1 (stereo not given)	.	.	21µM	-	?	-
C[N+](C)(C)c1ccc(/C=C2\C=Cc3ccccc32)cc1	.	.	.	?	.	-
c1ccc2c(c1)CC(N1CCCCC1)c1ccccc1N2 (stereo not given)	-	-	-	-	-	-
Cc1ccc(CNC(=O)c2ccc3c(=O)n(CC4CCCO4)c(=S)[nH]c3c2)cc1 (stereo not given)	-	?	-	-	-	16.4µM
CC1CC1C(=O)N(C)CC(=O)Nc1cccc(F)c1 (stereo not given)	-	-	-	-	-	-
Cc1ccc(CNC(=O)CCNC(=O)c2ccc([N+](=O)[O-])cc2)cc1	-	-	-	-	-	-
COc1ccc(CCCc2nnc(SCC(=O)Nc3ccc(C)cc3)o2)cc1C	.	.	.	-	.	-
Cc1ccc2nc3c(c(Nc4ccc(C)c(C)c4)c2c1)CCC3	.	.	.	-	.	18µM
O=C(COC(=O)Cc1ccc(Cl)cc1)NC1CCCC1	-	-	-	-	-	-
Cc1nc(SCC(=O)NCc2ccco2)c2c3c(sc2n1)CCCC3	-	?	?	?	-	?
COc1cc(-c2cc(C(=O)Nc3ccc(O)cc3)c3ccccc3n2)cc(OC)c1OC	-	-	?	-	?	-
COc1ccc(OC)c(NC(=O)CSc2nc3n[nH]c(C)c3c(=N)n2-c2cccc(Cl)c2C)c1	-	-	23µM	?	-	?
O=S1(=O)CCOC[C@H](c2ccccc2)N1Cc1cccc(Cl)c1	-	?	-	?	-	-
CCn1c(C)cc(C(=O)CSc2nnnn2C2CCCC2)c1C	-	?	-	-	-	9.2µM
O=C(CN(C(=O)Cn1nnc(-c2ccc(F)cc2)n1)c1ccc(F)c(Cl)c1)NCC1CCCO1 (stereo not given)	-	-	-	-	-	-
CCOc1ccc(OCCNC(=O)c2oc3ccccc3c2COC)cc1	-	?	-	-	-	21µM
CCCN1CCC2(CC1)NC(C(=O)O)Cc1c2[nH]c2ccccc12 (stereo not given)	-	-	-	-	-	-
Cc1ccc(-c2c(C#N)c(N)nc3c2CCCCC3)o1	-	?	-	?	-	-
SMILES	SW480 rerep	MCF10A rerep	HT1080 IDH1KD tx	KB-3-1 tox	HT1080NT lethal	KB-V1 MDR tox
Oc1ccc(C(=S)N2CCCCC2)cc1Cl	-	-	-	-	-	18µM
O=C(CCc1ccccc1)NC(NC(=S)Nc1ccc(Cl)cc1)C(Cl)(Cl)Cl (stereo not given)	?	-	?	18µM	?	-
C[C@H](CO)N1C[C@H](C)[C@@H](CN(C)C(=O)Nc2ccc(C(F)(F)F)cc2)Oc2c(NC(=O)NC3CCCCC3)cccc2C1=O	-	3.26µM	-	?	-	-
COc1ccc(NC(=O)c2cc([N+](=O)[O-])ccc2O)cc1	-	?	?	18.4µM	20.6µM	?
CCOC(=O)c1cccc(NC(=O)c2cc(S(=O)(=O)N3CCCCCC3)cn2C)c1	.	.	.	-	.	-
COc1nc(Oc2ccc(=O)n(-c3ccccc3)n2)nc(N(C)C)n1	.	.	.	-	.	-
Clc1ccc2nc(-c3ccc(Br)s3)cn2c1	-	-	-	-	?	18µM
COc1ccc(-c2cn3nc(N4CCCC(C(=O)NCc5ccccc5OC)C4)sc3n2)cc1 (stereo not given)	.	.	.	-	.	-
